From PubChem BioAssay (NCI) come the findings set out here.

Some test systems named below: HCT-15 colon; HT29 colon; SNB-75 CNS; SNB-19 CNS; U251 CNS; PC-3 prostate; SK-MEL-5 melanoma; UACC-62 melanoma; LOX IMVI melanoma; SK-MEL-28 melanoma; SK-MEL-2 melanoma; EKVX NSCLC; UO-31 renal; TK-10 renal; ACHN renal; CAKI-1 renal; A498 renal; HL-60(TB) leukemia; CCRF-CEM leukemia; SN12C renal.
Holding throughout (experiment): NCI-60 one-dose screen, 48 h (100 = growth as untreated, 0 = no growth, -100 = all killed)
What all share (settings): 10 µM unless noted

Each structure is given as a SMILES string. Several values for one entry are separate records, joined by “and”; a condition that tells them apart may be missing. Equal values may be shown once. This is part of a sample that, as a whole, favours compounds with a hit. Of some 83,000 tested, about 20% had one in any assay.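 Single-concentration screen, 48 h exposure, 96-well plates. Endpoint: percent growth. Below 10 = active.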 Values without a mark were called inactive. Activity calls are given as the source filed them.

Turning to `CCCC1CCCCC12C(=O)NC(=O)NC2=O` (stereo not given), the growth was 94.3% and 106% in the assay with HCT-15 colon; 97.2% and 94.3% with HT29 colon; 100% and 87.2% with SNB-75 CNS; 96.2% and 110% with SNB-19 CNS; 97.8% and 102% in the assay with U251 CNS; 104% and 101% in the assay on PC-3 prostate. Moreover, the growth in the assay on SK-MEL-5 melanoma was 95.5% and 103%; in the assay with UACC-62 melanoma, 98.2% and 109%; in the assay with LOX IMVI melanoma, 97% and 97.1%; in the assay with SK-MEL-28 melanoma, 103% and 114%; in the assay with SK-MEL-2 melanoma, 105% and 99.8%; with EKVX NSCLC it was 85.6%. Also, the growth in the assay on UO-31 renal is 84.3% and 87.9%; in the assay on TK-10 renal, 92.9% and 107%; in the assay on ACHN renal, 104% and 106%; in the assay with CAKI-1 renal, 94.8% and 99.6%; with A498 renal, 70.3% and 102%; in the assay on HL-60(TB) leukemia it was 121% and 94.2%. In the assay with CCRF-CEM leukemia, the growth was 109% and 101%.
With `CCOP(=O)(NC)OCC`, the growth in the assay with HCT-15 colon was 112%; in the assay with HT29 colon it was 109%; with SNB-75 CNS, 103%; in the assay with SNB-19 CNS, 102%; in the assay with U251 CNS, 107%; in the assay on PC-3 prostate, 85.4%. Also, the growth was 100% with SK-MEL-5 melanoma; 108% in the assay with UACC-62 melanoma; 102% in the assay on LOX IMVI melanoma; 104% with SK-MEL-28 melanoma; 124% with SK-MEL-2 melanoma; 146% in the assay with EKVX NSCLC. Besides, the growth in the assay on UO-31 renal is 92.2%; in the assay on TK-10 renal, 129%; in the assay with ACHN renal, 108%; in the assay on CAKI-1 renal it was 111%; in the assay with A498 renal, 74.3%; in the assay on CCRF-CEM leukemia, 93.4%.
Take `NC1CN2CCC1CC2` (stereo not given): the growth is 99.3% with HCT-15 colon; 99.8% with HT29 colon; 73.9% in the assay with SNB-75 CNS; 101% in the assay on SNB-19 CNS; 103% with U251 CNS; 90.7% in the assay on PC-3 prostate. The growth with SK-MEL-5 melanoma was 110%; in the assay on UACC-62 melanoma, 90.4%; in the assay with LOX IMVI melanoma, 97.2%; in the assay on SK-MEL-28 melanoma, 100%; in the assay with SK-MEL-2 melanoma, 100%; in the assay on EKVX NSCLC, 96.5%. Besides, the growth was 80.3% with UO-31 renal; 98.2% in the assay with TK-10 renal; 93% in the assay with ACHN renal; 86.7% with CAKI-1 renal; 97.8% in the assay on A498 renal; 84.9% with HL-60(TB) leukemia. In addition, the growth in the assay with CCRF-CEM leukemia is 93%.
Consider `Nc1ccc(P(=O)(O)O)cc1`, for which the growth in the assay with HCT-15 colon was 97.4% and 95.9%; in the assay with HT29 colon, 104% and 103%; in the assay on SNB-75 CNS, 95% and 94.5%; in the assay on SNB-19 CNS, 108% and 107%; in the assay with U251 CNS it was 102% and 94.7%; with PC-3 prostate, 99.5% and 92.7%. Further, the growth with SK-MEL-5 melanoma was 110% and 107%; in the assay with UACC-62 melanoma it was 110% and 99.8%; in the assay with LOX IMVI melanoma, 89.1% and 98%; in the assay with SK-MEL-28 melanoma it was 117% and 111%; in the assay with SK-MEL-2 melanoma it was 120% and 99.4%; in the assay on EKVX NSCLC, 95.7%. In addition, the growth in the assay on SN12C renal was 103% and 101%; with TK-10 renal, 119% and 97.4%; with ACHN renal it was 98.7% and 105%; in the assay with CAKI-1 renal, 102% and 99.5%; in the assay on A498 renal, 105% and 108%; in the assay on HL-60(TB) leukemia, 136% and 106%. In addition, the growth in the assay with CCRF-CEM leukemia is 97.5% and 95.4%.
Consider `O=C(CBr)OCCOC(=O)CBr`, for which the growth was 72.4% in the assay with HCT-15 colon; 92.5% with HT29 colon; 91.2% in the assay on SNB-75 CNS; 104% in the assay on SNB-19 CNS; 87.4% with U251 CNS; 84.1% in the assay on PC-3 prostate. Moreover, the growth with SK-MEL-5 melanoma was 99.3%; with UACC-62 melanoma it was 81.4%; with LOX IMVI melanoma, 37.1%; in the assay with SK-MEL-28 melanoma, 79.5%; in the assay with SK-MEL-2 melanoma it was 103%; in the assay with EKVX NSCLC it was 101%. Also, the growth in the assay on UO-31 renal was -92.4% (active); in the assay with TK-10 renal, 130%; in the assay on ACHN renal, 83%; in the assay on CAKI-1 renal, 33.5%; in the assay with A498 renal, 150%; with HL-60(TB) leukemia, 42.4%. Moreover, the growth in the assay with CCRF-CEM leukemia is -15.5% (active).
`C=CC1CN2CCC1CC2C(O)c1ccnc2ccccc12` (stereo not given): the growth is 116% with HCT-15 colon; 115% in the assay with HT29 colon; 124% in the assay on SNB-75 CNS; 124% with SNB-19 CNS; 115% in the assay on U251 CNS; 55.8% in the assay on PC-3 prostate. The growth is 104% with SK-MEL-5 melanoma; 113% with UACC-62 melanoma; 117% in the assay on LOX IMVI melanoma; 133% in the assay on SK-MEL-28 melanoma; -4.22% (active) in the assay with SK-MEL-2 melanoma; 145% in the assay on EKVX NSCLC. Further, the growth with SN12C renal is 109%; with TK-10 renal, 142%; with ACHN renal, 109%; in the assay on CAKI-1 renal, 144%; with A498 renal, 125%; in the assay with HL-60(TB) leukemia, 225%. Besides, in the assay with CCRF-CEM leukemia, the growth is 304%.
Regarding `CC/C(=C(\c1ccc(OCCN2CCOCC2)cc1)c1ccc(OC(=O)Cc2ccccc2)cc1)c1ccc(Cl)cc1`, the growth is 112% in the assay with HCT-15 colon; 95.1% in the assay on HT29 colon; 114% with SNB-75 CNS; 99.6% in the assay with SNB-19 CNS; 103% with U251 CNS; 95.3% in the assay with PC-3 prostate. Further, the growth in the assay on SK-MEL-5 melanoma is 107%; in the assay on UACC-62 melanoma, 99.7%; in the assay on LOX IMVI melanoma, 99%; with SK-MEL-28 melanoma, 101%; in the assay on SK-MEL-2 melanoma it was 101%; in the assay with EKVX NSCLC, 109%. Moreover, the growth in the assay on UO-31 renal is 87.9%; with TK-10 renal, 93%; in the assay on CAKI-1 renal it was 91.9%; with A498 renal, 104%; in the assay with CCRF-CEM leukemia, 98.1%.
